SMILES strings stand for the structures. In all, about 330,000 compounds went through this assay and about 4,400 (1.3%) were called active.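 Rule for the calls: active = growth inhibition of the mutant yeast at or above 50%; inactive = the rest.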 The entries come from a sample that favours actives as a whole.

This experiment can be described thus: growth inhibition of tim23-1 ts yeast – luminescence, uHTS, primary screen (AID 463212).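 Note: temperature-sensitive mutant grown at 25 °C; plate controls were DMSO-treated mutant yeast for no effect and medium wells lacking yeast for full effect.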 As to conditions: S. cerevisiae tim23-1 growth, BacTiter-Glo luminescence, 24 h; at 20 µM; stronger effect = higher value.
In the case of `CC(=O)Nc1ccc(S(=O)(=O)NC2(C(F)(F)F)C(=O)NC(C)=C2C#N)cc1` (stereo not drawn), the inhibition is 10.8% (inactive). Regarding `CCOc1ccc(CN2CCC(n3nccc3NC(=O)C3CC3)CC2)cc1CO`, the inhibition was -0.767% (inactive). On to `COc1cc2ccccc2cc1C(=O)N1CCOCC1`, for which the inhibition was 22.5% (inactive). As for `O=C(Nc1ccccc1F)c1ccc(S(=O)(=O)N2CCCCCC2)cc1`, the inhibition was 34.9% (inactive). Turning to `O=C(NCc1nnc(SCC(=O)N2CCCc3ccccc32)o1)c1ccccc1F`, the inhibition is 19.1% (inactive).

Regarding `O=C1OCCN1C(=O)[C@H]1[C@H](c2ccccc2)C(c2ccc(F)cc2)=NN1c1ccccc1`, the inhibition was 49.4% (inactive). In the case of `CCOC(=O)c1c(NC(=O)CCl)sc(C(=O)N(CC)CC)c1C`, the inhibition is 5.96% (inactive). The value for `CC1CCC2(CC1)NC(=O)N(Cc1nnc(-c3cccs3)o1)C2=O` (stereo not drawn) was 8.03% (inactive); that for `Cc1cc(Nc2ccc(Br)cc2)nc2ccccc12` was 55.5% (active). `CCOc1cccc(NC(=O)Cn2nc(-c3ccc4c(c3)OCCO4)ccc2=O)c1`: the inhibition is -11.4% (inactive). Take `COc1ccc(-c2sc3ccccc3c2-c2ccc(OCCN3CCOCC3)cc2)cc1`: the inhibition is 28% (inactive).

For `CN(C)S(=O)(=O)N1CCN(c2ccc([N+](=O)[O-])cc2)CC1`, the inhibition was 9.07% (inactive). Under `COC(=O)c1ccccc1NC(=O)CSc1nc2c(c(=O)[nH]1)CCC2` stands 16% (inactive). The value for `CCCCCCc1ccc(O)cc1O` was 62.8% (active); that for `O=C(CSc1ncn[nH]1)Nc1ccc(Br)cc1Br` was -3% (inactive); that for `CC(C)(C)c1ccc(OC2=CS(=O)(=O)c3ccccc32)cc1` was 20.4% (inactive). `COCCNC(=O)CN1C(=O)CSc2ncccc21`: the inhibition is 11.6% (inactive). Under `COc1ccccc1-c1n[nH]c2c1[C@H](C)CC[C@H]2C(C)C` stands 53% (active). On to `Cc1ccc(C(=O)COc2cccc(NC(=O)c3ccco3)c2)cc1`, for which the inhibition was 54.5% (active). `COc1ccc(-c2nc3cc(C)ccn3c2NC2CCCCC2)cc1SC1CCCCC1`: the inhibition is 52.3% (active). `O=C1OC(c2ccc(Cl)cc2)=N/C1=C\c1cccnc1`: the inhibition is 40.9% (inactive). On to `Cc1ccc(C(=O)OC2=CC(=O)CC(C)(C)C2)cc1`, for which the inhibition is 52.8% (active). As for `Cc1cccc(Nc2nc(-c3ccccc3)cs2)n1`, the inhibition was 55.1% (active). With `Cc1ccc(OC(=O)c2cncc(Br)c2)c(C)c1`, the inhibition was 14.1% (inactive). On to `N/C(=N\OC(=O)c1cc(-c2ccccc2)nc2ccccc12)c1ccncc1`, for which the inhibition was 79.2% (active). With `Cc1ccccc1NC(=O)COc1cccc2c1CCNC2=O`, the inhibition was 12.3% (inactive). On to `CC1=C(C(N)=O)C(c2ccc3c(c2)OCO3)n2nc(-c3cccc(C)c3)nc2N1` (stereo not drawn), for which the inhibition was 18.1% (inactive).

Take `O=C(COC(=O)c1cc[n+]([O-])cc1)Nc1ccc(Cl)c(C(F)(F)F)c1`: the inhibition was 5.05% (inactive). For the compound `COc1ccc(NC(=O)CSc2nc(NS(=O)(=O)c3ccc(C)cc3)cc(=O)[nH]2)cc1`, the inhibition is 2.94% (inactive). Consider `Cc1cccc(N2C(=O)SC(SC(=Nc3ccccc3)Nc3ccccc3)C2=O)c1` (stereo not drawn), for which the inhibition was 49.6% (inactive). `Cc1cc(O)c(C(=O)/C=C/c2c(F)c(F)c(F)c(F)c2F)c(=O)o1`: the inhibition is 19.1% (inactive).

As for `COc1ccc(OCC(=O)Nc2ccc(NC(=O)c3ccco3)c(C)c2)cc1`, the inhibition was 16.1% (inactive). Consider `CCOCCCNC(=O)Cc1cc(=O)[nH]c(=O)[nH]1`, for which the inhibition was -8.09% (inactive). The value for `Cc1cc(C)cc(NC(=O)N2CCCCCCC2)c1` was 27.5% (inactive); that for `Cc1cccc(NC(=O)c2nc(S(=O)(=O)Cc3ccccc3)ncc2Cl)c1` was 75.9% (active). As to `COC(=O)c1c(NC(=O)CCN2CCOCC2)sc2c1CCCC2`, the inhibition is 26% (inactive). `Cc1ccc(CNC(=O)Cn2cnc(S(=O)(=O)N3CCCCC3)c2)o1`: the inhibition is -6.13% (inactive). The value for `Cc1c(Cl)cccc1NC(=O)CSc1ccc(-c2cccnc2)nn1` was 2.22% (inactive); that for `Cc1cccc(N(C)C(=O)c2cc3c(=O)[nH]c4ccc(C)cc4c3s2)c1` was 6.52% (inactive); that for `O=C(/C=C/Sc1ncn[nH]1)c1ccc(Cl)cc1` was 74.3% (active). As to `COc1cccc(CN2CCN(Cc3ccc4cccc(F)c4n3)CC2CCO)c1` (stereo not drawn), the inhibition is 6.61% (inactive). Consider `COc1ccc(-c2cc(C3CCN(c4ncccc4[N+](=O)[O-])CC3)[nH]n2)cc1`, for which the inhibition was 57.6% (active). The value for `CCCCN1C(=O)CC(N2CCOCC2)C1=O` (stereo not drawn) was -1.61% (inactive). Regarding `COc1ccc(CCNC(=O)CCCCCNC(=O)N2CCn3c2nc2ccccc23)cc1OC`, the inhibition was 15% (inactive). Regarding `Cc1nn(C)c(C)c1CN(C(=O)CCc1nnc(Cc2c[nH]c3ccccc23)o1)C(C)C`, the inhibition is 20.5% (inactive). As to `CCN(C(=O)COC(=O)C1CCN(S(=O)(=O)c2ccc(C)c(C)c2)CC1)C1CCS(=O)(=O)C1` (stereo not drawn), the inhibition was 0.758% (inactive).

Consider `S=C(Nc1ccc(Br)cc1)NC1CCN(Cc2ccccc2)CC1`, for which the inhibition was 3.13% (inactive). On to `C=C(C)C(=O)O[C@H]1C/C(C)=C\C(=O)/C=C(\C)[C@H](O)[C@@H]2OC(=O)C(=C)[C@@H]21`, for which the inhibition was 4.97% (inactive). Turning to `CC1=NN(C(=O)c2ccc(Br)cc2)C(O)(c2ccccc2)C1` (stereo not drawn), the inhibition is 29.5% (inactive). In the case of `Cc1ccc2nc(Nc3ccccc3O)nc(-c3ccccc3)c2c1`, the inhibition is 24.4% (inactive). For the compound `COc1ccc(N(CC(=O)Nc2cccc3ccccc23)S(C)(=O)=O)c(OC)c1`, the inhibition is 6.45% (inactive).

Consider `O=C(Nc1nnc(CCOCCOCCc2nnc(NC(=O)c3ccco3)s2)s1)c1ccco1`, for which the inhibition was -4.68% (inactive). `O=C1Oc2ccccc2C(=O)/C1=C/c1ccccc1O`: the inhibition is 61.1% (active).

As to `O=C(C[C@H]1C(=O)N(c2ccc(F)c(F)c2)C[C@@H]1Cc1ccccc1)Nc1ccccc1`, the inhibition was 13.5% (inactive). For the compound `Cc1c(NC(=O)CCC2CCCCC2)cc(C(=O)N2CCOCC2)cc1[N+](=O)[O-]`, the inhibition was 7.43% (inactive).

`Cc1ccc2nc(-c3ccc(NC(=O)c4cccnc4)cc3)oc2c1`: the inhibition is 52% (active). For `Cc1cccc(-c2nc(Nc3ccc(O)cc3)c3ccccc3n2)c1`, the inhibition was 62.7% (active). As for `COc1cc(NS(=O)(=O)c2ccc(N/C=C(\C=O)c3nc4cc(Cl)ccc4o3)cc2)nc(OC)n1`, the inhibition is 15.4% (inactive). In the case of `COc1ccc(N2CCN(C(=O)/C(C#N)=C/c3ccccc3)CC2)cc1`, the inhibition is 40.6% (inactive). Consider `COc1ccc(/C(N)=N/OC(=O)Cc2ccccc2)cc1`, for which the inhibition is 21.8% (inactive).

Regarding `COC(=O)CNS(=O)(=O)c1ccc(Cc2ccc(S(=O)(=O)NCC(=O)OC)cc2)cc1`, the inhibition was 31.2% (inactive). For `O=C(Nc1ccccc1F)c1ccccc1-c1ccc(C(F)(F)F)cc1`, the inhibition is 16% (inactive).

Take `CC(=NCc1ccc2c(c1)OCO2)C1=C(O)c2ccccc2C1=O`: the inhibition is 51.6% (active). Consider `COc1cc(OC)c(NS(=O)(=O)c2cn(C)cn2)cc1Cl`, for which the inhibition was -16.4% (inactive). In the case of `Cc1[nH]n(C)c(=O)c1N=Nc1ccc(S(C)(=O)=O)cc1`, the inhibition was 11.7% (inactive). Consider `COc1cc(/C=N/NC(=O)CNC(=O)c2ccncc2)ccc1OC(C)=O`, for which the inhibition was -0.262% (inactive). In the case of `COc1ccc(CNC(=O)c2cc(=O)c3c(C)cc(C)cc3o2)cc1`, the inhibition is 28.5% (inactive). As to `CCOc1cccc(=O)c2c(C)n(CC3CCCO3)c(C)c12` (stereo not drawn), the inhibition was -1.14% (inactive). Turning to `O=C(c1ccco1)N1CCN(C(=O)c2cc(-c3ccccc3F)no2)CC1`, the inhibition is 19.6% (inactive). With `O=C(NC1CC2CCCC(C1)N2C(=O)N1CCCCC1)C1CCCCC1` (stereo not drawn), the inhibition was 19.4% (inactive).

Take `CCCSC(=S)NC1CCS(=O)(=O)C1` (stereo not drawn): the inhibition was 8.59% (inactive). For `Cc1ccc(NNC(=O)c2c(F)cccc2Cl)cc1Cl`, the inhibition is 44.2% (inactive).

Consider `O=C(NCCc1ccc(F)cc1)c1ccc(S(=O)(=O)N2CCCCC2)cc1`, for which the inhibition is 53.6% (active). With `Cc1c(C(=O)N2CCCc3ccccc32)oc2ccccc12`, the inhibition was 23.8% (inactive). On to `O=C(NCCSc1ncc(-c2ccccc2)[nH]1)c1ccco1`, for which the inhibition was -8.72% (inactive).

For the compound `COc1ccc(C(=O)Nc2ccccc2C(=O)N/N=C/c2ccccc2OC)cc1`, the inhibition was 78.3% (active).

Turning to `Cc1cc(=O)oc(C)c1C(=O)NC1CC(C)(C)NC(C)(C)C1`, the inhibition was 13.7% (inactive). `COc1ccc(NC(=O)C2=C(C)NC(=O)NC2c2ccccc2[N+](=O)[O-])cc1` (stereo not drawn): the inhibition was 1.02% (inactive). In the case of `Cn1nc(C(F)(F)F)c(-c2ccc(F)cc2)c1NC(=O)CSCC(=O)O`, the inhibition was -1.38% (inactive).

Regarding `COc1ccc(NC(=O)/C(C#N)=C\c2cc(OC)c(OCc3ccc(C(=O)O)cc3)cc2Br)cc1`, the inhibition is 20.5% (inactive). Under `O=c1c2ccccc2nc2n1C(CSCc1cccc(C(F)(F)F)c1)CS2` (stereo not drawn) stands 14.7% (inactive); under `COc1ccc(C2/C(=C(/O)c3ccccc3)C(=O)C(=O)N2C)c(OC)c1` (stereo not drawn), 12% (inactive); under `COc1ccc(-c2cn[nH]c2-c2ccc(OC)cc2)cc1`, 47.7% (inactive).

With `CCCc1nnc(SCC(=O)N2C(C)CCCC2C)n1CC` (stereo not drawn), the inhibition is 1.57% (inactive).

As for `CCc1ccc(C2C(C#N)=C(N)N(N3CCOCC3)C3=C2C(=O)CC(C)(C)C3)s1` (stereo not drawn), the inhibition was 5.14% (inactive). The value for `COc1cc(/C=N/NC(=O)CCc2n[nH]c(=O)[nH]c2=O)ccc1O` was 5.73% (inactive); that for `Oc1ccc2ccccc2c1C=Nc1ccccc1` was 53.2% (active). Take `CCNC(=O)NC(=O)C(C)OC(=O)c1cc(S(=O)(=O)N2CCCCCC2)ccc1OC` (stereo not drawn): the inhibition is 19.4% (inactive). For the compound `CCOC(=O)c1ccc(NC(=O)c2cccnc2)cc1`, the inhibition was 13.2% (inactive).

As to `CCc1cccc(C)c1N1C(=O)CN(Cc2ccccc2)C1=S`, the inhibition is 46.7% (inactive). The value for `CCc1ccc(OCC(=O)N(Cc2ccccc2)C2CCS(=O)(=O)C2)cc1` (stereo not drawn) was 9.11% (inactive); that for `Cc1ccc2c(c1)c1ncnc(N3CCc4ccccc4C3)c1n2C` was 51% (active); that for `O=C(c1[nH]ncc1-c1ccc(Cl)cc1)C1CO1` (stereo not drawn) was 43.9% (inactive).

The record behind these values is PubChem BioAssay AID463212 (Sanford-Burnham Center for Chemical Genomics, 2010).
